Screening results: PubChem BioAssay, several laboratories
Ba/F3 V617F tox – loss of viability in JAK2V617F-driven Ba/F3 cells. inhibition, % at 5.6 µM. AID 1446. actives 1.1% (n = 220,000). Ba/F3 EpoR-JAK2V617F viability, ATP luminescence;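 active = inhibition above the campaign mean plus 3 SD over all tested compounds, cut at about 24% in these data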;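 note: cytokine-independent growth of Ba/F3 cells driven by EpoR plus mutant JAK2; 0% = DMSO-treated cells and 100% = JAK inhibitor I control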
BaF3 parental – parental Ba/F3 viability inhibition as JAK2V617F counter-screen; CellTiter-Glo ATP luminescence; inhibition, % at 5.6 µM; actives 1.1% (n = 220,000); AID 1486;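 active = inhibition above a per-campaign cutoff, the mean inhibition of all tested compounds plus 3 SD, cut at about 27% in these data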;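 note: 0% = DMSO wells and 100% = JAK Inhibitor I control wells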
IEC-6 tox – IEC-6 cytotoxicity, counter-screen for KLF5 inhibitors. luminescence viability. inhibition, % at 5 µM. actives 0.78% (n = 290,000). AID 1825;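 note: 0% = plate median of test compound wells and 100% = cytotoxic reference compound wells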
APP 5UTR inh – APP translation inhibition. SH-SY5Y APP 5'UTR-luciferase reporter, luminescence. inhibition, % at 2 µM. actives 0.82% (n = 190,000);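 active = inhibition above a set limit, derived from the sample mean plus 3 SD, cut at about 45% in these data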
KLF5 inh – inhibitors of KLF5 expression; DLD-1 KLF5 promoter-luciferase reporter, luminescence; actives 0.23% (n = 290,000); AID 1700; inhibition, % at 5 µM;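 active = inhibition above a per-plate limit of that plate's mean compound inhibition plus 3 SD, cut at about 60% in these data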;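 note: 0% = DMSO wells and 100% = LY294002 at 200 µM; higher means less KLF5 promoter-driven luciferase light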
IEC-6 tox confirm – confirmation of cytotoxic compounds in rat IEC-6 intestinal epithelial cells; shares compounds with IEC-6 tox; IEC-6 rat intestinal epithelial viability, luminescence; inhibition, % at 5 µM; actives 63% (n = 1,900);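 note: 0% = vehicle and 100% = reference cytotoxic drug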
Active calls of the source: *; nt = not tested or not shown. Hits are enriched below; roughly 1.9% of the tested compounds scored in any of these assays. Cut-off read from the data, not from the text of the source, unless noted: active = inhibition above about 22%; inactive = the rest.

SMILES	Ba/F3 V617F tox	BaF3 parental	IEC-6 tox	APP 5UTR inh	KLF5 inh	IEC-6 tox confirm
CCCNS(=O)(=O)c1cccc(C(=O)OCc2cc(=O)oc3cc(OC)ccc23)c1	nt	nt	62.5*	nt	42.6	16.2
Cc1ccc(C2NC(=O)c3ccccc3N2)s1 (centres undefined)	83.0*	80.0*	72.8*	18.4	43.2	7.6
CN(C)CCNC(=O)c1ccc(Sc2ccc(Br)cc2)c([N+](=O)[O-])c1	-0.2	15.1	-3.6	19.4	37.4	nt
O=C(Nc1ccccc1N1CCN(C(=O)c2ccc(Cl)cc2)CC1)c1ccc([N+](=O)[O-])o1	nt	nt	33.4*	nt	-31.0	11.9
O=S(=O)(Nc1nc2ccccc2nc1Nc1ccc2c(c1)OCO2)c1ccccc1	1.3	3.6	1.0	7.8	-8.1	nt
CCOc1cc(C(=O)NN=C2CCCC2)cc(OCC)c1OCC	nt	nt	79.9*	nt	16.6	-0.5
Cc1cccc(C(=O)OCc2cc(=O)oc3c(C)c(C)ccc23)c1O	nt	nt	3.0	nt	-38.3	nt
O=C(O)c1ccc(CSc2nnnn2-c2ccc(F)cc2)cc1	nt	nt	-1.7	nt	-22.9	nt
Cc1cc(C)cc(NS(=O)(=O)c2ccc(-c3cnc(C4CC4)o3)cc2)c1	nt	nt	87.2*	nt	59.3	50.7*
COc1cc(NC(=O)c2ccc([N+](=O)[O-])o2)ccc1NC(=O)c1ccco1	nt	nt	100.1*	nt	-14.8	20.1
CN1CCN(c2ccc(NC(=O)c3ccc([N+](=O)[O-])o3)cc2Cl)CC1	nt	nt	90.2*	nt	-13.8	28.8*
COc1ccc(/C=N/n2cnc3c([nH]c4ccc(C)cc43)c2=O)cc1CN1CCCC1	3.6	5.8	6.2	nt	-12.9	nt
CC(C)CC(=O)NCCCCc1ccccc1	3.4	5.7	22.0*	-21.8	-36.1	6.2
CCOc1ccccc1C(=O)Nc1nnc(SCC(=O)N2CCOCC2)s1	6.9	12.1	5.7	-4.4	-2.7	nt
CCC(=O)N1C(C(=O)N2CCCC2)CSC1c1ccc(OC)cc1 (centres undefined)	0.8	4.4	-1.7	-18.5	0.8	nt
O=C1c2ccccc2C(=O)c2[nH]c(=O)[nH]c21	nt	nt	100.7*	nt	47.1	97.8*
Cc1[nH]n2cnnc2c(=O)c1Br	0.1	-3.4	-2.9	nt	-34.5	nt
CC(/C=N/NC(=O)c1cccc(F)c1)=C\c1ccccc1	nt	nt	28.3*	nt	-47.8	5.7
O=C(c1ccc(CS(=O)c2ccccc2Cl)o1)N1CCOCC1 (centres undefined)	nt	nt	-3.8	nt	-3.1	nt
COc1ccc(NC2=C(NC(C)=O)C(=O)c3ccccc3C2=O)cc1	nt	nt	43.5*	nt	-12.8	13.8
N#C/C(=C\c1ccccc1Br)C(=O)NC1CC1	nt	nt	0.5	nt	-10.6	nt
COc1ccc(CNc2ncnc3cc(OC)c(OC)cc23)cc1OC	5.1	9.8	7.2	11.5	-15.9	nt
CN1CCc2c(sc3c2C(=O)NC(c2ccc(-c4cccc(Cl)c4)o2)N3)C1 (centres undefined)	-4.2	3.2	-4.7	-4.1	-6.7	nt
CC(C)C(NC(=O)c1ccc(C(C)(C)C)cc1)C(=O)O (centres undefined)	-0.5	8.1	-5.6	2.2	-38.3	nt
Nc1ccc(N=Nc2ccccc2)c2cccnc12	nt	nt	33.0*	nt	-29.8	34.5*
SMILES	Ba/F3 V617F tox	BaF3 parental	IEC-6 tox	APP 5UTR inh	KLF5 inh	IEC-6 tox confirm
Oc1ccccc1-c1csc(-c2ccccc2)n1	-1.0	2.6	8.4	-115.5	-13.3	nt
CSc1nnc(NC(=O)c2nc(S(=O)(=O)Cc3ccccc3)ncc2Cl)s1	nt	nt	33.8*	nt	19.9	9.1
Cc1cc(NC(=O)/C(C#N)=C/c2ccc(-c3ccc(SC(F)F)cc3)o2)n(-c2ccccc2)n1	-0.1	3.1	-4.4	5.3	-10.9	nt
CN(Cc1cn(C)nc1-c1ccc(Oc2ccccc2)cc1)CC1COCCO1 (centres undefined)	98.1*	102.2*	77.1*	15.4	5.4	2.7
CC(=O)NC1=NN(C(C)=O)C(C)(c2ccc3ccccc3c2)S1 (centres undefined)	0.0	8.8	5.5	11.9	-26.4	nt
CC(C)c1nnc(NC(=O)c2nc(S(=O)(=O)Cc3ccccc3)ncc2Cl)s1	nt	nt	41.5*	nt	18.2	-1.1
CCn1c(O)c(N=NC(=O)CNC(=O)Cc2ccccc2)c2ccccc21	nt	nt	1.8	nt	2.8	nt
CCOC(=O)C1(CC2CC2)CCN(Cc2ccc(O)c(Cl)c2)CC1	4.8	10.4	-0.8	-8.7	0.3	nt
Cc1cccc(OCC(=O)NCC(=O)N/N=C/c2cc(Br)cc(Br)c2O)c1	nt	nt	29.6*	nt	34.9	17.7
CCOc1ccc(NS(=O)(=O)c2ccc(-c3cnc(C4CC4)o3)cc2)cc1	nt	nt	17.5	nt	-9.0	nt
COc1cccc(N=Nc2ccc(O)c3ncccc23)c1	nt	nt	30.4*	nt	27.5	11.3
Cc1cccc2nc(-c3ccco3)c(Nc3ccccc3)n12	-0.2	0.5	-0.8	-5.0	-6.0	nt
CC1(C)N=C(N)N=C(N)N1c1ccccc1	95.8*	99.1*	40.4*	6.1	8.0	51.6*
COc1cccc(C2CC(=O)Nc3cc4c(cc32)OCCO4)c1OC(C)C (centres undefined)	-0.6	0.9	6.2	-7.9	5.7	nt
Cc1[nH]nc(Nc2ccc(Br)cc2)c1[N+](=O)[O-]	1.1	5.4	35.1*	nt	-137.5	17.6
O=[N+]([O-])c1ccc(/C=C/c2ccc3ccccc3n2)cc1	0.9	8.9	87.6*	-165.4	-95.1	66.8*
CN(C)CCCNC(=O)c1ccccn1	-3.8	0.9	2.0	-3.0	7.3	nt
O=C(COC(=O)C1CCCN1C(=O)C12CC3CC(CC(C3)C1)C2)c1ccc(Br)cc1 (centres undefined)	-1.5	0.2	3.4	-31.5	-11.7	nt
Cc1[nH]c2ccc(-c3n[nH]c(=S)n3-c3ccc(Br)cc3)cc2c1C	-1.9	3.2	49.6*	-14.4	-4.9	44.1*
N#C/C(=C(/O)c1ccc(Br)s1)c1nc2ccccc2[nH]1	nt	nt	33.6*	nt	8.0	46.2*
COc1c(F)c(F)c(C(=O)Nc2ccc(-c3nc4ccccc4[nH]3)cc2)c(F)c1F	2.7	-0.3	26.6*	-32.6	-28.0	5.3
CCS(=O)(=O)N1Cc2ccccc2CC1C(=O)Nc1ccc(C)cc1 (centres undefined)	-1.3	2.1	0.7	-16.3	11.2	nt
Cc1csc2ncnc(NC3CCN(Cc4ccccc4)CC3)c12	54.9*	60.7*	22.9*	nt	-25.6	14.1
NS(=O)(=O)c1cccc(NC(=O)CCCNC(=O)c2ccc(Cl)cc2)c1	nt	nt	-2.2	nt	-21.9	nt
Cc1ccc(Nc2cc(C)nn2-c2nc(C)cc(=O)[nH]2)cc1	100.2*	97.9*	100.9*	92.1*	41.1	101.2*
COc1cccc(-n2c(-c3ccc4[nH]c(C)c(C)c4c3)n[nH]c2=S)c1	3.9	6.2	48.3*	-2.2	-25.2	45.6*
CCC1=Nc2cc(C(=O)NCC3CCCO3)ccc2Sc2ccc(Br)cc21 (centres undefined)	-0.8	15.2	28.4*	16.8	9.5	31.0*
CCOC(=O)c1[nH]c(C)c(C(=O)NCC2CCCO2)c1C (centres undefined)	-1.7	4.8	1.9	-12.4	11.5	nt
Cc1ccc(Nc2n[nH]c(C)c2[N+](=O)[O-])cc1	0.4	5.7	-3.6	-54.3	-146.2	nt
Cc1ccc(-n2c(=O)c(C#N)cc3c(=O)n4ccccc4nc32)cc1	-2.4	2.7	-4.2	2.2	3.3	nt
